In article PMC4336329 (PLoS ONE, 2015):
About 14,000 (4.5%) of roughly 310,000 compounds showed an effect of 50% or more. The effect is printed as a negative number. What follows is part of a selection rich in strong results, with near analogues and random picks from the rest.

Each compound was assayed against human ether-à-go-go-related gene (hERG) potassium channel (human, UniProt Q12809) (assay: primary screen, population patch clamp on CHO cells stably expressing hERG; higher = less effect of the substance).
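Note: peak tail current of the secondary pulse compared with the same well before compound.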

Sequence of human ether-à-go-go-related gene (hERG) potassium channel (Q12809 whole entry, looked up): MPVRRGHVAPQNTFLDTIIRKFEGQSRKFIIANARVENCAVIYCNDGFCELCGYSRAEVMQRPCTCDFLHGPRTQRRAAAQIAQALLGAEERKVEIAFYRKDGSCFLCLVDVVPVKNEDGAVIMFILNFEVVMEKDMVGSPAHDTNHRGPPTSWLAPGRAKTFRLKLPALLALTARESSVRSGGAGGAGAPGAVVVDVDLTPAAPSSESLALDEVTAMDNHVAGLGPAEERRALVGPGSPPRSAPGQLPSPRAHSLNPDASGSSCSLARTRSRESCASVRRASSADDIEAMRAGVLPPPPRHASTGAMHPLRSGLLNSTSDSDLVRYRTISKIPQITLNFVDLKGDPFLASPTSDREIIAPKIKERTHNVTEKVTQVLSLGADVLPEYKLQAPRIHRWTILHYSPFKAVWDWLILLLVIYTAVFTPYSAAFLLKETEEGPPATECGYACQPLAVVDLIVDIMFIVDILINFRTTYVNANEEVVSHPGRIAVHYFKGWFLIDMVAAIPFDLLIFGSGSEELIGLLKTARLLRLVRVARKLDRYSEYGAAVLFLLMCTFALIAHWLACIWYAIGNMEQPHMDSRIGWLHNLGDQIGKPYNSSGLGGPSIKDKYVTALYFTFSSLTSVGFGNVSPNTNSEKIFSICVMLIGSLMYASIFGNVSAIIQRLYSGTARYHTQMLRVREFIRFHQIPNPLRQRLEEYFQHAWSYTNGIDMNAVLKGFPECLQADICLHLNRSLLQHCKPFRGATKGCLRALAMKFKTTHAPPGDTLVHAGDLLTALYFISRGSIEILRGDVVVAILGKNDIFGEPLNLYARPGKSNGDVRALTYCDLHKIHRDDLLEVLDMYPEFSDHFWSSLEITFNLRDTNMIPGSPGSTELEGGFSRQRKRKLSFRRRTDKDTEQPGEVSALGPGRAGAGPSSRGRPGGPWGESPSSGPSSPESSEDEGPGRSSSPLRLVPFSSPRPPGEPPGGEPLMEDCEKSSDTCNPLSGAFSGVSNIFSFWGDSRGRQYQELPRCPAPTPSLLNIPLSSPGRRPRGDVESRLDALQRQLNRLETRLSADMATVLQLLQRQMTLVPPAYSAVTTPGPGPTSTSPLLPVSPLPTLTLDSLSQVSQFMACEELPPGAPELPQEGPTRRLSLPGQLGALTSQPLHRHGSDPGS

Going from `Cc1ccc(OCC(=O)NN2C(=O)c3ccccc3C2=O)c(C)c1` to `Cc1ccc(S(=O)(=O)N(C)C)cc1NC(=O)COC(=O)c1c(-c2ccccc2)noc1C`, the “hERG current change (%, negative = inhibition) at 10uM” value falls from 6.34% to -24.8%.

Compared with `CC(C)c1nc(-c2ccc([N+](=O)[O-])cc2)cs1`, `O=C(NCc1ccco1)c1ccc([N+](=O)[O-])cc1Cl` is lower in “hERG current change (%, negative = inhibition) at 10uM” value: 1.87% for the first, -3.96% for the second.

Going from `CSCCC(NC(=O)c1ccc([N+](=O)[O-])cc1Cl)C(=O)OCC(=O)N1CCN(C(C)=O)CC1` (stereo not drawn) to `CSCCC(NC(=O)c1ccc([N+](=O)[O-])cc1Cl)C(=O)OCC(=O)N(C)C` (stereo not drawn), the “hERG current change (%, negative = inhibition) at 10uM” value falls from 3.12% to -2.34%.

First: CSCCC(NC(=O)c1ccc(Cl)cc1Cl)C(=O)OC(C)C(=O)NCc1ccco1 (stereo not drawn)
Second: CSCCC(NC(=O)c1ccc([N+](=O)[O-])cc1Cl)C(=O)OC(C)C(=O)NCc1ccco1 (stereo not drawn)
The “hERG current change (%, negative = inhibition) at 10uM” value of the first is higher: -51.8% for the first, -61.7% for the second.

First: CSCCC(NC(=O)c1ccc([N+](=O)[O-])cc1Cl)C(=O)OCC(=O)NCCCc1ccccc1 (stereo not drawn)
Second: CSCCC(NC(=O)c1ccc([N+](=O)[O-])cc1Cl)C(=O)OCC(=O)NCC(F)(F)F (stereo not drawn)
The “hERG current change (%, negative = inhibition) at 10uM” value of the first is lower: -57.8% for the first, -16.7% for the second.

First: CSCCC(NC(=O)c1ccc(Cl)cc1)C(=O)OCC(=O)NCc1ccco1 (stereo not drawn)
Second: CSCCC(NC(=O)c1ccc(Cl)cc1Cl)C(=O)OCC(N)=O (stereo not drawn)
The “hERG current change (%, negative = inhibition) at 10uM” value of the first is lower: -23.8% for the first, -5.4% for the second.

Going from `CC(=O)Nc1ccc(NCc2ccc(C)s2)cc1` to `CC(=O)Nc1ccc(S(=O)(=O)Nc2cc3c(cc2C(C)=O)OCO3)cc1`, the “hERG current change (%, negative = inhibition) at 10uM” value rises from -3.79% to 20.7%.

Compared with `CCc1ccc(OCC(=O)NNC(=O)c2c(CC)noc2C)cc1`, `CCOC(=O)COc1ccc(C(=O)Nc2cccc(Cl)c2C)cc1` is higher in “hERG current change (%, negative = inhibition) at 10uM” value: 10.8% for the first, 18.9% for the second.

Going from `Cc1nnc(NC2=NCCC2)o1` to `Cc1cccc(N(CC(=O)NC2CCCC2)C(=O)c2csnn2)c1C`, the “hERG current change (%, negative = inhibition) at 10uM” value rises from 3.71% to 19.5%.

Compared with `CC(=O)CCc1c[nH]c2c(C(=O)O)cccc12`, `CCOC(=O)/C(=C\c1c[nH]c2ccccc12)NC(C)=O` is lower in “hERG current change (%, negative = inhibition) at 10uM” value: 5.11% for the first, 0.157% for the second.

First: CCOc1ccccc1Nc1nnc(SCC(=O)Nc2cc(C)on2)s1
Second: CCOC(=O)c1cc2c(=O)n3ccccc3nc2n(Cc2ccccc2)c1=N
The “hERG current change (%, negative = inhibition) at 10uM” value of the first is higher: 6.14% for the first, -74.6% for the second.

Compared with `CC(N)Cc1cn(Cc2ccccc2)c2ccccc12.Cl` (stereo not drawn), `COC(=O)c1cn(Cc2cccnc2)c(=O)c2ccccc12` is higher in “hERG current change (%, negative = inhibition) at 10uM” value: -7.76% for the first, 3.15% for the second.

Compared with `COc1cccc(CNC(=O)COc2ccc(C(=O)c3ccccc3)cc2)c1`, `COc1ccc(CNC(=O)Cn2nc(Cc3cccnc3)c3ccccc3c2=O)cc1` is lower in “hERG current change (%, negative = inhibition) at 10uM” value: -11.7% for the first, -43.3% for the second.

Going from `O=C(CSc1nc2c(c(=O)n1-c1ccc(Cl)cc1)SCC2)NCc1ccco1` to `O=C(NCc1ccc2c(c1)OCO2)c1cnc2ccccn2c1=O`, the “hERG current change (%, negative = inhibition) at 10uM” value rises from -19.4% to -6.29%.

First: CCn1cc(CCC(=O)NCc2cccc(OC)c2OC)c2ccccc21
Second: COc1cccc(CN2CCN(C(=O)c3ccc(-c4ccccc4)cc3)CC2)c1OC.O=C(O)C(=O)O
The “hERG current change (%, negative = inhibition) at 10uM” value of the first is higher: 8.51% for the first, -5.41% for the second.

Compared with `COc1ccc(S(=O)(=O)N/N=C(/C)c2ccncc2)cc1OC`, `COc1cc(CN2CCN(S(=O)(=O)c3ccc(F)cc3)CC2)cc(OC)c1OC.O=C(O)C(=O)O` is lower in “hERG current change (%, negative = inhibition) at 10uM” value: -1.27% for the first, -5.89% for the second.

Going from `COc1ccc(Cn2c(=S)[nH]c3cc(C(=O)NCc4cccnc4)ccc3c2=O)cc1` to `COc1ccc(CNC(=O)c2cc3c(=O)n4ccccc4nc3n(Cc3cccnc3)c2=N)cc1`, the “hERG current change (%, negative = inhibition) at 10uM” value falls from 12.3% to -58.6%.

First: O=C(CCn1c(=O)c2ccccc2n(Cc2cccnc2)c1=O)NCc1ccc2c(c1)OCO2
Second: N=c1c(C(=O)NCc2ccc3c(c2)OCO3)cc2c(=O)n3ccccc3nc2n1Cc1cccnc1
The “hERG current change (%, negative = inhibition) at 10uM” value of the first is higher: -5.1% for the first, -80.4% for the second.

First: COCCCn1c(C(=O)Nc2ccc3c(c2)OCO3)cc2c(=O)n3ccccc3nc21
Second: COCCCn1c(=N)c(C(=O)NCc2ccc3c(c2)OCO3)cc2c(=O)n3ccccc3nc21
The “hERG current change (%, negative = inhibition) at 10uM” value of the first is higher: 8.51% for the first, -83.5% for the second.

First: Cc1nc2ccccn2c1C(=O)NCc1ccc2c(c1)OCO2
Second: Cc1nc2ccccn2c1C(=O)NCc1cccnc1
The “hERG current change (%, negative = inhibition) at 10uM” value of the first is higher: -0.471% for the first, -3.36% for the second.

Going from `CCOC(=O)c1ccccc1NC(=O)CN(c1ccccc1)S(=O)(=O)N(C)C` to `CCc1cccc(NC(=O)CNC(=O)N2CC(=O)Nc3ccccc32)c1`, the “hERG current change (%, negative = inhibition) at 10uM” value rises from -19.9% to -8.55%.

Compared with `CC(C)[C@H](Nc1ccc(C(F)(F)F)cc1[N+](=O)[O-])C(=O)O.[Cl-]`, `COc1cc(CN2CCN(Cc3ccc(C(F)(F)F)cc3)CC2)cc(OC)c1OC.O=C(O)C(=O)O` is lower in “hERG current change (%, negative = inhibition) at 10uM” value: 20% for the first, -54.1% for the second.

Compared with `CCCCOc1cccc(C(=O)N(Cc2ccccc2)C2CCS(=O)(=O)C2)c1` (stereo not drawn), `COc1cc(CN2CCN(C(=O)c3cccc4ccccc34)CC2)cc(OC)c1OC.O=C(O)C(=O)O` is higher in “hERG current change (%, negative = inhibition) at 10uM” value: -14.2% for the first, 4.24% for the second.

Going from `O=C(NC1CCCC1)C(=O)N(Cc1cccnc1)C(C(=O)NCC1CCCO1)c1ccco1` (stereo not drawn) to `COC(=O)c1cc2c(=O)n3ccccc3nc2n(Cc2cccnc2)c1=N`, the “hERG current change (%, negative = inhibition) at 10uM” value falls from 38.2% to -64%.

First: CC(Oc1ccc(Br)cc1)C(=O)Nc1ccc(S(=O)(=O)N(C)C2CCN(C)CC2)cc1 (stereo not drawn)
Second: CCCn1c(=N)c(S(=O)(=O)c2ccc(F)cc2)cc2c(=O)n3ccccc3nc21
The “hERG current change (%, negative = inhibition) at 10uM” value of the first is lower: -26.7% for the first, -8.53% for the second.

Compared with `Cc1nc2ccc(P(=O)(O)O)cc2s1`, `Nc1cc(=O)[nH]c(N)n1` is lower in “hERG current change (%, negative = inhibition) at 10uM” value: 16.2% for the first, 15.9% for the second.

First: C=CCN1C(=O)C2(C(C(=O)c3ccc(C)o3)=C(O)C(=O)N2CCCN2CCOCC2)c2ccccc21 (stereo not drawn)
Second: COc1cc(CN2CCN(C(=O)c3ccc(-c4ccccc4)cc3)CC2)cc(OC)c1OC.O=C(O)C(=O)O
The “hERG current change (%, negative = inhibition) at 10uM” value of the first is higher: 3.04% for the first, -54.7% for the second.

Going from `COCCNC(=S)N1CCc2cc(OC)c(OC)cc2C1COc1ccc(C(C)C)cc1` (stereo not drawn) to `COc1cc(CN2CCN(C(=O)COc3ccccc3)CC2)cc(OC)c1OC`, the “hERG current change (%, negative = inhibition) at 10uM” value falls from 16.7% to -14.1%.

Going from `N=c1c(C(=O)NCc2ccc(F)cc2)cc2c(=O)n3ccccc3nc2n1Cc1cccnc1` to `COc1cc(CN2CCN(C(O)(c3ccccc3)c3ccccc3)CC2)cc(OC)c1OC.O=C(O)C(=O)O`, the “hERG current change (%, negative = inhibition) at 10uM” value rises from -76.2% to -55.1%.

Going from `CCOC(=O)N1CCN(CC(O)COc2c(C)cc(C)cc2C)CC1.Cl` (stereo not drawn) to `COc1cc(CN2CCN(C(=O)c3ccccc3F)CC2)cc(OC)c1OC.O=C(O)C(=O)O`, the “hERG current change (%, negative = inhibition) at 10uM” value rises from -18% to 6.56%.

Compared with `COc1ccc(CN2CCN(Cc3ccc(C(F)(F)F)cc3)CC2)c(OC)c1.O=C(O)C(=O)O`, `COc1cc(OC)c(OC)cc1CN1CCN(Cc2ccc(C(F)(F)F)cc2)CC1` is higher in “hERG current change (%, negative = inhibition) at 10uM” value: -74.1% for the first, -42.3% for the second.

With `COc1cc(CN2CCCCCC2)cc(OC)c1OC.O=C(O)C(=O)O` the “hERG current change (%, negative = inhibition) at 10uM” value was 13.8%.
